Rv3671c protease: inhibitors of M. tuberculosis serine protease Rv3671c. AID 2606. 320,000 tested, 0.048% active. inhibition, % at 5.96 µM; in the data active = inhibition above about 38%;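 also: extracellular domain of Rv3671c used as enzyme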
BH1578 lux ind: inducers of Vibrio cholerae quorum light production without autoinducers; V. cholerae BH1578 lux reporter, luminescence, 6 h; activation, % at 18.7 µM; AID 588436; 350,000 tested, 0.16% active; in the data active = activation mostly above about 9.7%, no sharp cut-off
GDH-TPI inh: counter-screen for M. tuberculosis FBA inhibitors: GDH-TPI coupled enzymes; inhibition, % at 4.8 µM; GDH-TPI coupled enzyme counterscreen, NADH absorbance; 360,000 tested, 1.2% active; AID 588335; in the data active = inhibition above about 30%
RecA splice inh: Mtb RecA intein splicing inhibition; P9WHJ3; cell-free RecA intein splicing, fluorescence; inhibition, % (concentration not given with the values); 290,000 tested, 0.75% active; AID 2221; in the data active = inhibition above about 30%
Mtb UGM inh: blocks M. tuberculosis UGM enzyme; P9WIQ1; 320,000 tested, 0.06% active; AID 504406; inhibition, % at 10 µM; purified UGM, fluorescence polarization probe displacement; in the data active = inhibition above about 10%, passing the limit was not always enough
Mtb FBA inh: inhibitors of M. tuberculosis fructose-bisphosphate aldolase | inhibition, % at 1 µM | P9WQA3 | purified M. tuberculosis FBA, fluorescence read-out | 360,000 tested, 2.3% active | AID 588726; in the data active = inhibition above about 27%
Target sequence (P9WQA3 whole entry, looked up): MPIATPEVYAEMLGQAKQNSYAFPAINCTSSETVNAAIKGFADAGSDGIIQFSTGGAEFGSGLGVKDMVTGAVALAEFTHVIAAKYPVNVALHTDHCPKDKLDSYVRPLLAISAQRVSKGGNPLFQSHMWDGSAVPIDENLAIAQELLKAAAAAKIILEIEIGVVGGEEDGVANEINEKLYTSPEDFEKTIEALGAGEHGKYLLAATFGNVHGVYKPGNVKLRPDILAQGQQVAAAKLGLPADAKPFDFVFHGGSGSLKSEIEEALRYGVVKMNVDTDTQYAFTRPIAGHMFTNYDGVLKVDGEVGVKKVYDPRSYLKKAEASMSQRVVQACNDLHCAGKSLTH
GFP chromophore: counter-screen: blocks GFP chromophore formation. shares compounds with RecA splice inh. EC50, µM. 2,100 tested, 83% active. cell-free GFP chromophore formation, fluorescence. AID 434968; call rule not given here
Large screens that a line does not name were inactive (follow-up assays come after a bar, where shown). In the library only some 4.1% were active in any assay of this set; here they are far more common.

O=S(=O)(Nc1c(O)ccc2ccccc12)c1cccc2ccccc12	RecA splice inh 84 | GFP chromophore 4.3
O=C1C(Nc2ccccc2)=C/C(=N/S(=O)(=O)c2cccs2)c2ccccc21	RecA splice inh 38 | GFP chromophore 0.28
COC(=O)c1cc(=O)n2c(-c3ccccc3)csc2n1	none (no result: BH1578 lux ind)
O=C(Nc1ccc([N+](=O)[O-])cc1)c1cccc(S(=O)(=O)Nc2ccccn2)c1	none
Cc1[nH]c2ccccc2c1CCNC(=O)c1ccc2c(c1[N+](=O)[O-])C(=O)c1ccccc1C2=O	RecA splice inh 84 | GFP chromophore 31
C=CCn1c(SC(C)C(=O)NC2CC2)nnc1-c1ccoc1C (configuration not stated)	none
CC(=O)N(CCC(Cc1ccccc1)c1ccc2c(c1)OCO2)Cc1ccccc1F (configuration not stated)	RecA splice inh 35.7 | GFP chromophore inactive
O=C1C=C(N(CCO)Cc2ccccc2)c2ccccc2C1=O	RecA splice inh 88.4 (no result: Rv3671c protease, Mtb UGM inh) | GFP chromophore 0.603
CN(C)c1ccc2nsnc2c1[N+](=O)[O-]	RecA splice inh 31.8 | GFP chromophore inactive
O=C(c1ccc(F)cc1F)N1CCCc2ccccc21	none (no result: Rv3671c protease)
O=C(NCc1ccccc1)C(c1ccncc1)N(C(=O)c1csnn1)c1ccccc1F (configuration not stated)	none
Cc1[nH]n(-c2ccccc2)c(=O)c1C(C[N+](=O)[O-])c1ccccc1Cl (configuration not stated)	RecA splice inh 75 | GFP chromophore 15
O=c1cc(-c2cccc3ccccc23)[nH][nH]1	RecA splice inh 93 (no result: BH1578 lux ind) | GFP chromophore 3.5
COc1ccc2c(c1)c(=O)oc1cc(OCC(=O)NCC3CCC(C(=O)O)CC3)ccc12 (configuration not stated)	none
CC(C)CCn1c(Sc2nc3ccccc3o2)nc2c1c(=O)[nH]c(=O)n2C	RecA splice inh 31.1 | GFP chromophore 5.03
Cc1ccc(S(=O)(=O)c2cc3c(=O)n4ccccc4nc3n(Cc3ccco3)c2=N)cc1C	none (no result: BH1578 lux ind, GDH-TPI inh, Mtb FBA inh)
CCCCCCCCCCCCCCCC[N+](C)(C)C	RecA splice inh 35.5 | GFP chromophore 22.6
C/C(=N\NC(=O)c1ccc2c(c1)OCO2)c1cccnc1	none
CCOc1ccccc1C(=O)N[C@H](C(=O)Nc1nc2c(s1)CCCC2)C(C)C	none
OCCN=Cc1c(O)[nH]c2ccccc12	none (no result: BH1578 lux ind)
CCn1cc(/C=C(\NC(=O)c2ccccc2OC)C(=O)N2CCOCC2)c2ccccc21	none (no result: Rv3671c protease, RecA splice inh, Mtb UGM inh)
Cc1ccc2c(CN3CCN(Cc4ccc5c(c4)OCO5)CC3)cc(=O)oc2c1C	none
O=c1[nH]c(=S)[nH]c(O)c1N=Nc1ccc(S(=O)(=O)N2CCOCC2)cc1	none
CCCCOP(=O)(OCCCC)C1(NS(=O)(=O)c2ccccc2)C=CC(=O)c2ccccc21 (configuration not stated)	RecA splice inh 88.2 | GFP chromophore 4.99
Cc1ccc(CNC(=O)c2nnn(CC(=O)Nc3cccc(C)c3C)c2N)cc1	none
NC(=S)NN=C(c1ccc(F)cc1)C1CC1	none (no result: Rv3671c protease, RecA splice inh, Mtb UGM inh)
O=S(=O)(Nc1ccc(O)c2ccccc12)c1ccc(F)cc1	RecA splice inh 94.2 | GFP chromophore 0.151
O=C(O)CCC(=O)Nc1ccc(N=Nc2ccccc2)cc1	none (no result: Rv3671c protease, Mtb UGM inh)
COc1cccc(Cn2cc(C)cc(NC(=O)NCc3ccccc3)c2=O)c1	none
COc1ccc(C(=O)/C(=C/c2cccs2)c2nc3ccccc3o2)cc1	RecA splice inh 46 | GFP chromophore inactive
Cc1ccc(-c2nnc(Sc3nc4ccccc4o3)c3ccccc23)cc1	RecA splice inh 77 | GFP chromophore 0.93
COc1ccc(OC)c(S(=O)(=O)Nc2ccccc2C(=O)N2CCCCC2)c1	none (no result: Rv3671c protease, RecA splice inh, Mtb UGM inh)
Cc1c(OCC(=O)NCc2ccncc2)ccc2c3c(c(=O)oc12)CCC3	none
Cc1onc(-c2c(Cl)cccc2Cl)c1C(=O)N1C(C)CCCC1C (configuration not stated)	RecA splice inh 81.1 | GFP chromophore inactive
O=C1C(Cl)=C(Nc2ccc3cn[nH]c3c2)C(=O)c2ccccc21	RecA splice inh 90 | GFP chromophore 1.5
O=C1C(=O)c2ccccc2C(O)=C1CCCCl	RecA splice inh 60 | GFP chromophore 12
O=C(Cc1cccc2ccccc12)NCC(=O)Nc1ccccc1F	none
COc1ccc(N(C(=O)c2ccco2)S(=O)(=O)c2cccs2)cc1	RecA splice inh 33 | GFP chromophore inactive
CCc1nnc(NC(=O)c2nc(S(=O)(=O)Cc3ccccc3)ncc2Cl)s1	RecA splice inh 66.2 | GFP chromophore 36.9
CSc1nnc(NC(=O)c2nc(S(=O)(=O)Cc3ccccc3F)ncc2Cl)s1	RecA splice inh 76 | GFP chromophore 23
CCN(CC(=O)Nc1c(F)cccc1F)C(=O)c1cc([N+](=O)[O-])ccc1N1CCOCC1	none
CCC(=O)OCCNc1cc(Sc2nccn2C)c2nonc2c1[N+](=O)[O-]	RecA splice inh 87.2 | GFP chromophore 4.79
CC1(C(=O)OCC(=O)NCCNC(=O)COC(=O)C2(C)CC2(Cl)Cl)CC1(Cl)Cl (configuration not stated)	none
O=c1[nH]c(Nc2ccccn2)cc2ccccc12	RecA splice inh 72, Mtb FBA inh 132 | GFP chromophore inactive
COc1ccc(C(N)c2nccc3cc(OC)c(OC)cc23)cc1OC (configuration not stated)	RecA splice inh 92 | GFP chromophore inactive
CCC(=O)N1CCCC(C)(C(=O)NS(=O)(=O)c2ccccc2Cl)C1 (configuration not stated)	none (no result: Rv3671c protease, RecA splice inh, Mtb UGM inh)
CC(=O)c1cccc2c(O)c(C3=Nc4ccccc4C3=O)[nH]c12	RecA splice inh 41.5 | GFP chromophore 4.58
O=C1N(CN2CCOCC2)c2ccccc2C12OCC(CCl)O2 (configuration not stated)	none
COC(=O)CN1C(=O)COc2ccc(S(=O)(=O)N3CCCCC3)cc21	none (no result: Rv3671c protease, RecA splice inh, Mtb UGM inh)
COc1cc(C(O)c2nc(-c3cccc(F)c3)cs2)ccc1F (configuration not stated)	none (no result: Rv3671c protease, RecA splice inh, Mtb UGM inh)
CCCCCCCCCCOC(=O)Cn1c(COc2ccccc2)[n+](C)c2ccccc21	RecA splice inh 47.0 | GFP chromophore 12.2

Assay outcomes as filed in PubChem.
